PfHsp90 yeast 2: inhibits growth of yeast expressing Plasmodium falciparum Hsp90; S. cerevisiae expressing PfHsp90, BacTiter-Glo ATP, 48 h; yeast lacking PDR1 and PDR3 efflux regulators; inhibition, % at 9.4 µM; 310,000 tested, 0.32% active;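 active = every replicate shows inhibition above about 80%, whatever the replicate mean, limit read from the data; inconclusive = mean inhibition reaches the set limit but some replicate falls short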
NLRP3 yeast inh: inhibitors of NALP3 inflammasome in yeast. Yeast reconstituted NLRP3/ASC/caspase-1, beta-gal luminescence, 24 h. inhibition, % at 10 µM. 330,000 tested, 0.39% active. AID 2825;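 active = inhibition of 50% or more; inactive = inhibition below 50%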
tim23-1 inh: growth inhibitors of tim23-1 mutant yeast; 330,000 tested, 1.3% active; S. cerevisiae tim23-1 growth, BacTiter-Glo luminescence, 24 h; inhibition, % at 20 µM; AID 463212;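 active = growth inhibition of the mutant yeast at or above 50%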;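 note: temperature-sensitive mutant grown at 25 °C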
tim10-1 inh: tim10-1 yeast growth inhibition; S. cerevisiae tim10-1 ts strain growth, BacTiter-Glo, 24 h; inhibition, % at 20 µM; 330,000 tested, 2.2% active;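 active = inhibition of at least 40%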;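 note: mutant grown at 25 °C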
TIM10 inh: growth inhibitors of TIM10 yeast strain | S. cerevisiae TIM10 strain growth, BacTiter-Glo luminescence, 24 h | inhibition, % at 10 µM | 330,000 tested, 1.4% active;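 active = inhibition of 40% or more at the single tested concentration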;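 note: wild-type TIM10 isogenic control strain grown at permissive 25 °C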
tim10-1 confirm: tim10-1 yeast growth inhibition, confirmed. 7,400 tested, 56% active. inhibition, % at 20 µM. shares compounds with tim10-1 inh. S. cerevisiae tim10-1 ts strain growth, BacTiter-Glo, 24 h. AID 463213;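 active = inhibition of yeast growth at or above a set limit in either of two repeat tests at 20 µM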;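 note: tim10-1 mutant grown at permissive 25 °C to find synthetic lethal compounds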
TIM10 conf: TIM10 yeast growth inhibition, confirmed. shares compounds with TIM10 inh. S. cerevisiae tim10 strain growth, BacTiter-Glo luminescence, 24 h. inhibition, % at 10 µM. 4,600 tested, 63% active. AID 463215;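 active = inhibition of yeast growth at or above a set limit in either of two replicates at 10 µM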; note: this counterscreen used the strain with wild-type TIM10
tim23-1 conf: confirmation of tim23-1 mutant yeast growth inhibitors; 4,400 tested, 83% active; shares compounds with tim23-1 inh; inhibition, % at 20 µM; AID 463218; S. cerevisiae tim23-1 growth, BacTiter-Glo luminescence, 24 h;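 active = inhibition above about 39% in either of two replicate wells at 20 µM, limit read from the data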;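 note: temperature-sensitive tim23-1 mutant grown at 25 °C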
A number is an active result; i = inactive; ? = inconclusive; nt = no result given. Hits are enriched below; roughly 3.7% of the tested compounds scored in any of these assays.

SMILES | PfHsp90 yeast 2 | NLRP3 yeast inh | tim23-1 inh | tim10-1 inh | TIM10 inh | tim10-1 confirm | TIM10 conf | tim23-1 conf
Cc1oc2c(c1C(=O)N1CCC(C)CC1)C(=O)c1ccccc1C2=O | nt | i | 73.7 | 52.2 | 44.8 | 42.8 | 39.5 | 66.8
Cc1ccc(C)c(-c2nc3ccc(N)cc3[nH]2)c1 | i | i | i | i | i | nt | nt | nt
O=C1c2ccccc2C(=O)c2c(Nc3ccc(CCO)cc3)ccc(O)c21 | i | i | 57 | 59 | i | 37 | nt | 51
N/C(=N\OC(=O)c1cccc([N+](=O)[O-])c1)c1cccnc1 | i | i | i | i | i | nt | nt | nt
CC(C)(C)C(=O)O/N=C(\N)Cc1ccc(-c2csnn2)cc1 | i | i | 51 | 75 | 47 | 82 | 52 | i
C/C(=N\NC(=S)Nc1cccc(C)c1)c1ccccc1 | i | i | 51 | 51 | 60 | 50 | i | 52
O=C(c1ccccc1)c1cccc(NC(=O)c2ccc(Br)o2)c1 | i | i | 52.6 | 45.1 | 74.6 | 36.0 | i | 76.8
c1ccc(-c2cccc(-c3ccccn3)n2)nc1 | 145.9 | i | 57.5 | 60.1 | i | 43.0 | nt | 57.3
CC(NC(=O)COC(=O)c1ccc(N(C)C)cc1)c1ccccc1 (centres undefined) | i | i | i | i | i | nt | nt | nt
O=C(COC(=O)c1cc([N+](=O)[O-])ccc1N1CCOCC1)Nc1cccc(F)c1 | i | i | i | i | i | nt | nt | nt
C=CCOc1ccc(CN(C)C(=O)CNC(=O)c2ccc(-c3ccccc3)cc2)cc1 | i | i | i | i | i | nt | nt | nt
CCOc1ccccc1C(=O)Nc1cc2c(cc1N1CCCC1)n(CC)c(=O)n2CC | i | i | 57 | 48 | i | i | nt | 51
CCCOc1ccccc1OCC(=O)Nc1cccc(S(=O)(=O)NC2=NCCC2)c1 | i | i | i | i | i | nt | nt | nt
O=C(CNc1ccc(Br)cc1)NC(=O)NC1CCCCC1 | i | i | 59 | 48 | i | 37 | nt | i
O=c1[nH]cc(CN2CCOCC2)c(=O)[nH]1 | i | nt | nt | nt | nt | nt | nt | nt
Cc1cccc(C)c1NS(=O)(=O)c1ccc(-c2cnc(C3CC3)o2)cc1 | i | i | 71 | 54 | i | 32 | nt | 63
CN(CCc1ccccn1)C(=O)CCC1CCCN(C(=O)CCOc2ccccc2)C1 (centres undefined) | i | i | i | i | i | nt | nt | nt
CCN=c1sc(C(=O)NCCc2ccccc2)cc(=O)n1CC | i | i | 66 | 51 | 43 | 48 | i | 52
CC1CCN(C2=NC(=O)/C(=C/c3ccccc3F)S2)CC1 | i | i | 52 | 46 | i | 35 | nt | 53
CCOc1ccc2nc(NC(=O)c3ccoc3C)sc2c1 | 78.6 | i | 80.2 | 75.5 | 67.7 | 76.1 | 68.8 | 84.8
Cc1oc(-c2nc3ccccc3n2C)cc1C(=O)c1ccccc1 | i | i | 55.8 | 47.8 | 53.2 | 32.7 | i | 72.7
CCc1noc(C)c1C(=O)N(CCOC)c1c(N)n(CC(C)C)c(=O)[nH]c1=O | i | i | i | i | i | nt | nt | nt
CCOc1cc(/C=C(\C#N)C(N)=O)ccc1OS(=O)(=O)c1ccccc1 | i | i | 56.7 | 47.8 | i | 37.8 | nt | 58.1
C=CCn1c(SCC(=O)N(CC)c2c(N)n(Cc3ccccc3)c(=O)[nH]c2=O)nnc1-c1ccccc1OC | i | nt | nt | nt | nt | nt | nt | nt
N/C(=N\OC(=O)CCC1CCCCC1)c1cccc([N+](=O)[O-])c1 | i | i | 54 | 79 | 62 | 79 | 49 | 77
SMILES | PfHsp90 yeast 2 | NLRP3 yeast inh | tim23-1 inh | tim10-1 inh | TIM10 inh | tim10-1 confirm | TIM10 conf | tim23-1 conf
COc1ccc2cc3cc(C(=O)NCCN4CCc5ccccc5C4)oc3nc2c1 | i | i | 63 | 75 | 86 | 68 | i | i
S=C(NN=C1CCCCCC1)Nc1ccc(Cl)cc1 | i | i | i | i | i | nt | nt | nt
CCc1nc2sc3ccccc3c(=O)c2c(=O)n1Cc1ccco1 | i | i | 53 | 69 | i | 61 | nt | 62
Cc1cccc(/C(N)=N/OC(=O)c2cccc3ccccc23)c1 | nt | i | 82 | 64 | 87 | 54 | 85 | 47
CCCCNC(=S)NC(=O)c1ccc([N+](=O)[O-])cc1 | nt | i | 53.4 | 51.6 | i | i | nt | 52.7
COc1ccc(N=c2ssnc2Cl)cc1 | i | i | 60.9 | 52.7 | i | 34.7 | nt | 80.3
CC(C)c1ccc(/C=C/C(=O)N2CCOCC2)cc1 | i | i | i | i | i | nt | nt | nt
CCCCCCc1cc2cc(S(=O)(=O)c3ccc(C)cc3)c(=O)oc2cc1O | i | i | i | i | i | nt | nt | nt
CCc1cc(=O)[nH]c(SC/C=C/c2ccccc2)n1 | i | i | i | i | i | nt | nt | nt
O=c1ccc2cc3c(-c4ccccc4)coc3cc2o1 | i | i | 63.8 | 60.5 | 45.7 | 60.8 | 58.0 | 65.6
Cc1cccc(/C(N)=N/OC(=O)c2ccc(Br)o2)c1 | i | i | 67 | 43 | 69 | 47 | 63 | 57
Cc1onc(-c2ccccc2Cl)c1C(=O)N1CCC(C)CC1 | i | i | i | i | i | nt | nt | nt
Cc1cc2c([nH]c3ccccc32)c2c1OC(C)(C)C=C2 | i | i | 55.7 | 63.1 | i | 49.2 | nt | 69.8
Cc1ccc(NC(=O)CN(C)C(=O)Cc2c[nH]c3ccccc23)cc1 | i | i | i | i | i | nt | nt | nt
O=C(Nc1ccccc1)c1nnsc1S(=O)c1ccc(Cl)cc1 (centres undefined) | 106 | i | 56 | 92 | 94 | 92 | 98 | 98
CC(C)Cc1nnc(NC(=O)CCC(=O)NC2CCCCCC2)s1 | i | i | i | i | i | nt | nt | nt
CCOC(=O)C1CCN(C(=O)c2c(C)oc3c2C(=O)c2ccccc2C3=O)CC1 | i | i | 50.8 | 48.2 | i | 34.4 | nt | 59.0
Cc1cccc(/C(N)=N/OC(=O)c2ccc3c(c2)OCO3)c1 | i | i | 88 | 75 | 83 | 66 | i | 85
O=C(Nc1ccccc1)N1CCCC(c2nc(-c3ccc(F)cc3)no2)C1 (centres undefined) | i | i | i | i | i | nt | nt | nt
Cc1ccc(-c2cc(C(F)(F)F)n3nc(C(=O)NCCCn4ccnc4)cc3n2)cc1C | i | i | i | i | i | nt | nt | nt
CC(=O)c1ccc(N(C(=O)CNC(=O)c2ccco2)C(C(=O)NC2CCCC2)c2ccncc2)cc1 (centres undefined) | i | i | i | i | i | nt | nt | nt
CCCn1nc([N+](=O)[O-])c(C(C#N)c2nc3ccccc3s2)c(Cl)c1=O (centres undefined) | i | i | 72 | 73 | 68 | 62 | 88 | i
Clc1ccc(-n2nnnc2-c2cnc3ccc(Cl)cc3c2-c2ccccc2)cc1 | i | i | i | i | i | nt | nt | nt
COc1ccc(C(CNC(=O)c2oc3ccc(Br)cc3c2C)N2CCCCC2)cc1 (centres undefined) | i | i | i | i | i | nt | nt | nt
CC(=O)N1N=C(c2cccc(Cl)c2)OC1c1cccc([N+](=O)[O-])c1 (centres undefined) | i | i | i | i | i | nt | nt | nt
Cc1cccc(C(=O)O/N=C(\N)c2cccc([N+](=O)[O-])c2)c1 | i | i | 53 | 74 | 58 | 80 | 49 | 51
CN(C)CCCN(C(=O)c1ccc(S(=O)(=O)N2CCc3ccccc32)cc1)c1nc2ccc(F)cc2s1 | i | i | i | i | i | i | nt | nt
COc1ccccc1N1CCN(C2CCCN(C(=O)CCC(=O)N(C)C)C2)CC1 (centres undefined) | i | i | i | i | i | nt | nt | nt
CCOC(=O)c1c2c(n(C)c1C)C(=O)C(=O)c1ccc(Br)cc1-2 | nt | i | 56.4 | 57.2 | 65.6 | i | 44.5 | 46.8
